Screens deposited in PubChem BioAssay by National Center for Advancing Translational Sciences (NCATS).
KinaseGlo FLuc: counter-screen: inhibitors of Kinase-Glo firefly luciferase | Q27757 | Kinase-Glo luciferase, ATP luminescence, 8 min | Potency, µM (top dose mostly 38.3 µM), usual class: inhibitors | 200,000 tested, 0.28% active; note: nearly all actives have a fitted effect of over 60% in size
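Luminescence was the read-out, taken after 8-minute incubation at ambient temperature. Luciferase turned over luciferin with 10 uM ATP in imidazole pH 7.2 buffer containing KCl, MgCl2, Tween 20 and BSA.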
HPGD inh: blocks human HPGD enzyme activity. P15428. purified HPGD, NADH fluorescence kinetic, PGE2 substrate. Potency, µM, usual class: inhibitors. 150,000 tested, 4.3% active; active = well fitted inhibition curve with a large enough effect, not every such curve was filed as active; inconclusive = small, poorly fitted or top-dose-only effect, or another doubt; inactive = no such curve, though single readings can be large or run the other way
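20 nM HPGD preincubated 15 min at room temperature with compound in 50 mM Tris-HCl pH 8, 0.01% Tween 20. Started with 1 mM NAD+ and 30 uM prostaglandin E2; NADH fluorescence (360/450 nm) read 5 times over 30-s intervals, last minus first.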
HTT aggregate: mutant huntingtin aggregation inhibition | PC12 HttQ103-GFP aggregates, Acumen cytometry, 40 h | Potency, µM (doses to about 46.1 µM), usual class: inhibitors | 220,000 tested, 1.1% active | AID 1688; note: nearly all actives have a fitted effect of over 60% in size
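Read-out: GFP aggregate count by laser scanning cytometer (488 nm excitation, 500-530 nm emission, 1–25 µm objects >6 SD above background). Cells: PC12, inducible HTTex1-Q103-GFP, 100 nM tebufenozide; compounds titrated.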
Lamin A splicing: modulators of lamin A splicing; HeLa LMNA splicing GFP/RFP minigene ratio, 48 h; Potency, µM (series often up to 46.1 µM), actives largely listed as inhibitors; 200,000 tested, 0.01% active; active = well fitted inhibition curve with a large enough effect in the signal ratio, with a control signal flat, not every such curve was filed as active; inconclusive = small, poorly fitted or top-dose-only effect, or effect the other way, or a change in a side signal; the % refers to the signal ratio
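Read-out is the ratio of GFP to DsRed2 object intensity, acquired by 488 nm laser-scanning cytometry on HeLa lamin A-EGFP minigene reporter cells. Compound incubation 48 hrs at 37 °C in Opti-MEM with 2% FBS; DMSO 0.5% final.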
ALDH1A1 block: ALDH1A1 (human) enzyme inhibition; P00352; Purified ALDH1A1, NADH fluorescence, propionaldehyde substrate; Potency, µM (highest dose often 75.3 µM), usual class: inhibitors; 220,000 tested, 7.3% active; AID 1030; active = well fitted inhibition curve with a large enough effect, not every such curve was filed as active; inconclusive = small, poorly fitted or top-dose-only effect, or another doubt; inactive = no such curve, though single readings can be large or run the other way
Target sequence (P00352 whole entry, looked up): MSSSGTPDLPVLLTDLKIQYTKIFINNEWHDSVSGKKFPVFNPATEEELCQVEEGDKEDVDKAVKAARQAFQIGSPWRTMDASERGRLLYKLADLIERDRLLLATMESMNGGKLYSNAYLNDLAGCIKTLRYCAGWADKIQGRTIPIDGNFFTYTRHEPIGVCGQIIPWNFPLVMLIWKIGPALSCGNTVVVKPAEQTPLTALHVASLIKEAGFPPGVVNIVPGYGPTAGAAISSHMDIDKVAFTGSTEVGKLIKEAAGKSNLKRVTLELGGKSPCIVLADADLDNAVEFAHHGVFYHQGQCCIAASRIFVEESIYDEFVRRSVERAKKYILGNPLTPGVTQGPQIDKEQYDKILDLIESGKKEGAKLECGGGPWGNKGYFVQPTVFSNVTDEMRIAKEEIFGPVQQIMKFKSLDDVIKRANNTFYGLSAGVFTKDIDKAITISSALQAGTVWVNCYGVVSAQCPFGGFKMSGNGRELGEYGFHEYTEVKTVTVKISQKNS
HTT cytoprotect: Huntington cell model cytoprotection by ATP luminescence. PC12 HTT-Q103 induced, cytoprotection, ATP luminescence, 40 h. Potency, µM (highest dose often 56.4 µM), usual class: activators. 230,000 tested, 0.14% active; note: nearly all actives have a fitted effect of over 45% in size
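PC12 cells with ecdysone-inducible HTT exon 1 Q103-GFP, induced with 100 nM tebufenozide and co-treated with library compounds in a dose series (1536-well, 1500 cells/well). Cytoprotection read as ATP content by ATPlite luminescence.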
A number is an active result; 0 = inactive; ? = inconclusive; - = no result shown; ! = not active in a repeat; [ ] = remark or other dose. Rows were chosen to be rich in hits. Some 9% of all compounds tested hit in one or more screens of this group. Unless noted, calls come from the whole dose curve; as a rule, active = well fitted curve in the direction sought with a large enough effect; inconclusive = small, poorly fitted or top-dose-only effect, or another doubt; inactive = no such curve, though single readings can be large; an effect the other way counts as inactive or inconclusive.

SMILES	KinaseGlo FLuc	HPGD inh	HTT aggregate	Lamin A splicing	ALDH1A1 block	HTT cytoprotect
Cc1ccc(Cl)cc1NC(=O)CC(O)(C(F)(F)F)C(F)(F)F	0	0	15.8µM	?	0	0
C/C(=N\NC(=O)CNc1ccc(F)cc1)c1cc2ccccc2o1	0	-	0	0	11µM	0[10 µM]
CCCN(CCC)C1=N/C(=C\c2ccco2)C(=O)N1c1ccccc1	0	?	0	0	14.1µM	0
Cc1[nH]c2ccccc2c1[C@H]1[C@@H](CC#N)C1(C)C	0	0	0	0	22µM	0[10 µM]
CCc1nnc(NC(=O)c2n[nH]c(=O)c3ccccc23)s1	-	-	0[9.22 µM]	-	-	0[10 µM]
Cc1cc(C)n(-c2ccc(C(=O)OCC(=O)Nc3cc(Cl)ccc3[N+](=O)[O-])cc2)n1	0	0	0	?	0	-
COc1cc(CCC(=O)Nc2cccc(S(=O)(=O)N(C)C)c2)cc(OC)c1OC	0	0	0	?	0	0[0.074 µM]
O=c1cc2c(nn1Cc1c(Cl)cccc1Cl)-c1ccccc1CC2	0	0	?	0	?	0
CC1CCN(CCC(=O)N2CCCc3c2c(=O)oc2ccc(O)cc32)CC1	0	0	0	?	2.24µM	?
O=C(COc1ccc(Cl)cc1)NCC(=O)N/N=C/c1cccs1	0	-	0	-	?	0
NCCc1cnc[nH]1	0	0	0	0.891µM!	0	?
O=C(N=Nc1c(O)[nH]c2ccccc12)c1ccco1	10µM	-	0[9.22 µM]	0	0	0[10 µM]
COc1ccc(OCCSc2nc(N)cc(N)n2)cc1	0	25µM	0	0	?	0
COc1cc(OC)cc(C(=O)Nc2nnc3n2CCS3)c1	-	-	-	0	-	-
O=C(NCc1ccccc1)c1cc(S(=O)(=O)N2CCOCC2)ccc1F	0	0	0	0	0	0
CCCCCCC(=O)Nc1ccc(C(=O)N/N=C/c2cccnc2)cc1	0	?	0	0	0	0
O=C(OCC(=O)c1cccs1)c1ccc(NC(=O)c2ccco2)cc1	0	0	0	0	18µM	0
Cc1ccc(OCC(=O)NC2CCCC2)c(C)c1	0	28.2µM	0	?	0	0
CC1CCCCN1c1ncnc(N)c1[N+](=O)[O-] (configuration not stated)	0	-	10µM	?	0	0
Cc1[nH]c(-c2ccco2)nc1C(=O)O	0	0	0	0	0	0
COc1ccc(NC(=O)COC(=O)CCCOc2ccc(Cl)cc2Cl)cc1	0	0	0	0	0	0[10 µM]
c1coc(-c2nc3c([nH]2)CCc2nonc2-3)c1	0	?	0	0	2.8µM	0
CCc1nnc(NC(=O)CSc2nnc(-c3ccc(NS(=O)(=O)c4ccccc4)cc3)o2)s1	0	14µM	0	0	0	0[10 µM]
CC(C)(C)c1ccc(C(=O)N/C(=C\c2cccs2)C(=O)NCc2ccco2)cc1	-	-	0	0	3.16µM	0
CCN(CC)CCNC(=O)c1ccc(NC(=O)c2ccc(Cl)c(S(=O)(=O)Nc3ccccc3OC)c2)cc1	0	0	0	0	0	0
SMILES	KinaseGlo FLuc	HPGD inh	HTT aggregate	Lamin A splicing	ALDH1A1 block	HTT cytoprotect
O=C(Nc1ccc(N2CCOCC2)cc1)c1cc2c(s1)CCCCC2	0	-	0	?	?	0
COCCNS(=O)(=O)c1ccccc1	0	0	0[9.22 µM]	0	0	0
FC(F)(F)c1cccc(NC(=S)NC(c2ccccc2)c2ccccc2)c1	0	0	?	?	0	0[10 µM]
Cc1cc(Nc2ccc(Cl)cc2)nc(NCc2ccccc2)n1	0	0	?	?	0	-
COC(=O)C1CCN(S(=O)(=O)c2c(C)n(C)c(=O)n(C)c2=O)CC1	0	0	0	0	0	0[10 µM]
CCCC(=O)Nc1cc(-c2nn(C)c(=O)c3ccccc23)ccc1N1CCOCC1	0	0	0[9.22 µM]	0	28µM	0
CCCOc1cccc(-c2nc3ccccc3c(=O)o2)c1	0	-	0[9.22 µM]	?	0	0[10 µM]
CC[N+]1(C)CCC(=C2c3ccccc3CC(=O)c3sccc32)CC1 (configuration not stated)	0	0	0	0	0	0
CCCNC(=S)NCCN1CCCCC1	0	0	0	0	35µM	0[1.9 µM]
Nc1ccc(O)c(C(=O)O)c1	0	11.2µM	0	?	?	0
CCn1c(Cc2ccccc2)nnc1SCC(=O)Nc1ccc(OC)cc1	0	0	0	0	0	0[1.9 µM]
NCCc1c(C(=O)O)[nH]c2ccc([N+](=O)[O-])cc12	-	-	0[9.22 µM]	-	-	0[10 µM]
NC(=O)c1ccc([N+](=O)[O-])cc1	-	0	-	-	0	0
c1ccc(CSc2ccc(-c3cccs3)nn2)nc1	0	-	0.0316µM	-	0	0
CCCOc1ccc(OCCSc2ncccn2)cc1	0	14µM	0	0	0	0[10 µM]
CCn1c(=N)n(CC(=O)c2cccc([N+](=O)[O-])c2)c2ccccc21	0	0	0	0	0	0[10 µM]
O=C(CCNc1cccc(Cl)c1)c1ccco1	0	0	0	0	7.1µM	0
COc1ccc(OC)c(-n2cnc3cc(C(=O)NCCCN4CCOCC4)ccc32)c1	0	25µM	0	0	0	0
COCCSc1ccccc1C(=O)Nc1cc(C)on1	0	31.6µM	0	0	?	0
CCOc1ccccc1-c1nnc(SCC(=O)NC2CC3CCC2C3)n1CC (configuration not stated)	0	0	?	0	0	0[10 µM]
COc1ccc(C)cc1NS(=O)(=O)c1ccc(NS(=O)(=O)c2ccc(NC(C)=O)cc2)cc1	0	0	0	0	22µM	0[10 µM]
O=C1C2C(C(=O)N1Cc1ccco1)C1C=CC2C12CC2 (configuration not stated)	0	0	0	0	13µM	0
COC(=O)c1sccc1NC(=O)CSc1ccccc1N	0	-	0	?	0	0
COC(=O)C(=O)/C=C(\O)c1ccc(C)cc1	-	-	0	0	?	0
C=CCOC(=O)C1(C(NC(=O)OC)c2ccccc2)C(=O)Cc2ccccc21 (configuration not stated)	0	0	-	-	4.5µM	?
Cn1cccc1Cc1nnc(SCC(=O)N2CCOCC2)n1-c1ccc(F)cc1	0	0	0	0	0	0
Cc1ccc(-c2noc(CSc3nnc(-c4ccncc4)n3-c3ccc(C)cc3)n2)cc1	0	0	0	0	0	0
O=C(Cn1c(=O)c(=O)n(Cc2ccccc2)c2ccc(Cl)cc21)Nc1cc(F)ccc1F	0	-	0	0	?	-
O=C(Nc1cccc(-c2nc3cccnc3s2)c1)c1ccco1	0	0	16µM	0	0	0
O=C(c1cnn2c(C(F)F)cc(C3CC3)nc12)N1CCCC1	0	0	0	0	0	0[10 µM]
